According to PubChem BioAssay:
The source made the active and inactive calls.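 The calls were made as follows, unless noted: active = compounds lowering colon cancer cell viability after pretreatment blocking the GSK3B kinase; inactive = the rest.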 Starred links: 1 amine or outer side, 2 acyl side, 3 side chain; linkers in the order of their positions; H or OH if unused. Positions of bridges follow the written chain, without caps; N, C: chain ends. Non-standard residues stand in square brackets, D forms with d. Residues, ends and D or L forms follow the SMILES beside them. ξ: configuration not given here. *: point of attachment. ΔAla(3-NHCONH2) = NC(=O)NC=C(N)C(=O)O; X1 = NC1=NCCC(C(N[*:1])C(=O)[*:2])N1; ξβ3hOrn = NCCCC(N)CC(=O)*; Dap = NC[CH](N)C(=O)O

Columns and labels:
[1] = Wnt pathway potentiators raising nuclear beta-catenin – imaging, WNT3A-conditioned medium, mouse C2C12, NPC library, primary screen (AID 1117326; in the data active = nuclear beta-catenin stimulation mostly above about 4.2%, no sharp cut-off; inactive = mostly below about 10%; also: reference of the scale not given here); conditions: stronger effect = higher value
[2] = stimulators of insulin release from INS-1E, primary screen, cell-based, 5 mM glucose, NPC library (AID 1117329;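 active = compound raises insulin release from rat beta cells at 5 mM glucose, no numeric limit stated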; also: reference of the scale not given here); conditions: rat INS-1E insulin secretion, at 10 µM, stronger effect = higher value
[3] = growth inhibition of GSK3B-pretreated HCT116 cells – cell-based, CellTiter-Glo, 0.2 to 20 µM (AID 1117336); conditions: HCT116 viability after GSK3B inhibitor, at 20 µM, stronger effect = higher value
[4] = inhibition of endothelial tube formation, primary screen, imaging, VEGF stimulated, CD31 staining, tube area, NPC library (AID 1117340;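 active = compound that reduces growth-factor-driven endothelial tube area in a mixed cell culture, no cutoff stated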); conditions: VEGF-stimulated ADSC/ECFC co-culture, at 10 µM, stronger effect = higher value
[5] = GLP1 release stimulators, primary, NCI-H716, NPC library (AID 1117341;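 active = compound raises GLP1 secretion from the human gut endocrine cells, with no numeric limit stated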; also: reference of the scale not given here); conditions: NCI-H716 cells, at 10 µM, stronger effect = higher value
[6] = HCT116 colon cancer cell growth inhibition, primary screen, CellTiter-Glo luminescence, NPC library (AID 1117342;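 active = compounds that lower survival of HCT116 colon cancer cells in the luminescence readout, no numeric limit stated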); conditions: at 20 µM (top of the series)
[7] = reduced SW480 viability measured with CellTiter-Glo, NPC library, primary (AID 1117343;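 active = compounds that lower viability of the colon cancer cells in the luminescence readout, with no numeric limit stated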); conditions: CellTiter-Glo luminescence; at 20 µM (top of the series)
[8] = NPC library primary testing for decreased DLD-1 cell viability via CellTiter-Glo (AID 1117346;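 active = compounds that lower survival of DLD-1 colon cancer cells in the luminescence readout, no cutoff given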); conditions: DLD-1 viability, CellTiter-Glo luminescence; at 20 µM (top of the series)

Structure (SMILES)	nuclear beta-catenin stimulation ([1]; at 10 µM)	nuclear beta-catenin stimulation ([1]; stimulation, at 2 µM) [%]	insulin secretion stimulation [2]	viability decrease [3]	tube area decrease [4]	GLP1 secretion stimulation [5]	inhibition of viability [6]	viability decrease (inhibition) [7]	viability decrease (inhibition) [8]
O=P(O)(O)C(O)(Cc1cnc2ccccn12)P(=O)(O)O	-0.5% (inactive)	1.4	-0.3% (inactive)	2.2% (inactive)	7.8% (inactive)	4.3% (inactive)	13.5% (active)	3.6% (inactive)	9.7% (inactive)
N#C[C@H]1C[C@H]2C[C@@H]2N1C(=O)[C@@H](N)C12CC3CC(CC(O)(C3)C1)C2	0.4% (inactive)	1.1	-2% (inactive)	-4.75% (inactive)	2.7% (inactive)	1.4% (inactive)	-5.3% (inactive)	9.8% (inactive)	6.25% (inactive)
O=C(O)C1CSC(C(=O)O)N1 (centres undefined)	0.7% (inactive)	1.2	-0.4% (inactive)	-6.8% (inactive)	-2.5% (inactive)	-3.3% (inactive)	2.5% (inactive)	4% (inactive)	-8.7% (inactive)
c1ccc2sc(SSc3nc4ccccc4s3)nc2c1	2.2% (inactive)	0.3	-0.6% (inactive)	-0.8% (inactive)	-4.4% (inactive)	22.3% (active)	-5.7% (inactive)	-1% (inactive)	-20.5% (inactive)
Cc1ccccc1C(=O)Nc1ccc(C(=O)N2CCCC(N(C)C)c3ccccc32)cc1 (centres undefined)	58.3% (active)	30	2.4% (inactive)	18.9% (inactive)	59.2% (active)	2.1% (inactive)	80.2% (active)	80.2% (active)	59% (active)
C[C@@H](O)[C@H]1C(=O)N2C(C(=O)O)=C(S[C@@H]3CN[C@H](CNS(N)(=O)=O)C3)[C@H](C)[C@H]12	2.9% (inactive)	3	-0.6% (inactive)	14% (inactive)	-14% (inactive)	0.3% (inactive)	25.7% (inactive)	3.1% (inactive)	-20.9% (inactive)
O=C(O)c1c(O)c(-c2ccccc2)nc2ccccc12	0.5% (inactive)	-0.8	3% (inactive)	66.1% (active)	2.6% (inactive)	-0.1% (inactive)	39.2% (inactive)	107% (active)	39% (inactive)
Cc1ccc(C(=O)Oc2ccc(C(O)CNC(C)(C)C)cc2OC(=O)c2ccc(C)cc2)cc1 (centres undefined)	31.3% (inactive)	1.1	4.5% (inactive)	79.2% (active)	107% (active)	-1.5% (inactive)	75.9% (active)	137% (active)	102% (active)
CCN(CC)S(=O)(=O)c1ccc(C(=O)O)cc1	1.6% (inactive)	0.7	-2.1% (inactive)	-8.6% (inactive)	8.6% (inactive)	-3.2% (inactive)	-14.7% (inactive)	40% (inactive)	7.45% (inactive)
C/C=C/C=N/NC(=O)c1ccncc1	0.2% (inactive)	0.6	-2.2% (inactive)	-6.2% (inactive)	6% (inactive)	-0.1% (inactive)	17% (inactive)	27.7% (inactive)	-3.65% (inactive)
NCCCC(N)CC(=O)NCC1NC(=O)C(CO)NC(=O)C(N)CNC(=O)C(C2CCN=C(N)N2)NC(=O)C(=CNC(N)=O)NC1=O (stereo not drawn) (H-[Dap]S[Dap](ξβ3hOrn)[ΔAla(3-NHCONH2)][X1]; lactam 1-C; configuration not given here)	0.2% (inactive)	1.8	-0.9% (inactive)	3.9% (inactive)	-1% (inactive)	-1.3% (inactive)	-22.2% (inactive)	-3.4% (inactive)	-12% (inactive)
Cc1c(C)c2c(c(C)c1OC(=O)CCC(=O)O)CC[C@@](C)(CCC[C@H](C)CCC[C@H](C)CCCC(C)C)O2	-0.9% (inactive)	-0.6	2.6% (inactive)	36.4% (inactive)	61.9% (active)	-3.2% (inactive)	54.9% (active)	75% (active)	66% (active)
Cc1cc2nc3c(=O)[nH]c(=O)nc-3n(C[C@H](O)[C@H](O)[C@H](O)COP(=O)(O)OP(=O)(O)OC[C@H]3O[C@@H](n4cnc5c(N)ncnc54)[C@H](O)[C@H]3O)c2cc1C	-2.2% (inactive)	0.2	5.5% (inactive)	-3.6% (inactive)	-2.4% (inactive)	-3.7% (inactive)	-18.9% (inactive)	16.1% (inactive)	-48.9% (inactive)
O=C1CC2(CCCC2)CC(=O)N1	-0.8% (inactive)	-1.2	0.4% (inactive)	-4% (inactive)	-10.3% (inactive)	-1.6% (inactive)	7.1% (inactive)	2.5% (inactive)	-2.4% (inactive)
CCCCCCCCCCC(CO)CCCCCCCC (centres undefined)	-0.6% (inactive)	-0.4	-0.5% (inactive)	11.5% (inactive)	-3.9% (inactive)	-4% (inactive)	5.07% (inactive)	14.5% (inactive)	-17.6% (inactive)
CC(=O)N1C[C@H](O)C[C@H]1C(=O)O	0.5% (inactive)	-0.3	-0.3% (inactive)	-2.7% (inactive)	-1.7% (inactive)	-0.9% (inactive)	7.13% (inactive)	8.1% (inactive)	4% (inactive)
